Compound activity as filed in PubChem BioAssay.
D1 mod = D1 CRE-luciferase signal change, two-sided – cell-based, HEK293 D1, dopamine EC30, D1 allosteric modulator project, primary screen | D(1A) dopamine receptor (Homo sapiens), P21728 | dopamine EC30 potentiation; actives deviate in either direction | 58,000 tested, 5.9% active | B-score at 10 µM;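 active = luminescence count or its row- and column-corrected plate score outside the 99.7% band of the plate's sample wells, on either side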
Target sequence (P21728 whole entry, looked up): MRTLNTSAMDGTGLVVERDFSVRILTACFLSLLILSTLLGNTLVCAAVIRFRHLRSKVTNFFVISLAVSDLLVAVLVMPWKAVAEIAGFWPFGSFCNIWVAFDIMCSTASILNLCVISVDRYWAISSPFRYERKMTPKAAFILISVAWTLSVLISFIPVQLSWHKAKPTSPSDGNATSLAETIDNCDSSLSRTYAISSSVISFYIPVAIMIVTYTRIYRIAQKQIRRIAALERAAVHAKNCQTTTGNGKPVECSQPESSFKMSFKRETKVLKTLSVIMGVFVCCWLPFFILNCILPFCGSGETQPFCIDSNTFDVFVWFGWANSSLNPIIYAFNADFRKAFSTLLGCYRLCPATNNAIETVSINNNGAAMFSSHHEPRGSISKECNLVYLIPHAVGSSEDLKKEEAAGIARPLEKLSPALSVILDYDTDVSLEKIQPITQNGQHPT
Cav3 T inh = Cav3.2 calcium influx blockers – cell-based, Fluo-4 calcium fluorescence, FDSS, MLSMR library, primary screen; Voltage-dependent T-type calcium channel subunit alpha-1H (Homo sapiens), O95180; Cav3.2-expressing cells; hits give low values; B-score at 10 µM; 100,000 tested, 4% active;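 active = single-dose well whose peak fluorescence ratio is a statistical outlier from its plate by either plate-standardised score or position-corrected B-score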
PostGolgi ctrl = growth inhibition of yeast control strain, primary screen, counter-screen for post-Golgi transport modulator project | inhibition, % at 10 µM | 98,000 tested, 5% active | efflux-deficient yeast background strain, growth absorbance A615, 16 h
PLAP act = PLAP enzyme activators, biochemical, luminescence, HTS. Alkaline phosphatase, placental type (Homo sapiens), P05187. purified PLAP enzyme, luminescent substrate read-out; hits give high values. activation fold at 20 µM. 96,000 tested, 1.2% active. AID 696, 2007; in the data active = activation fold above about 2
PostGolgi yeast = phenotypic screen on post-Golgi transport, primary screen; AID 739, 2007; post-Golgi transport phenotypic cell assay; 98,000 tested, 0.9% active; inhibition, % at 10 µM;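 also: yeast cells grown in 1536-well plates; yeast grown about 18 h at 30C before absorbance read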
hDAT+cocaine = changed hDAT dopamine uptake under cocaine IC80, either direction, primary screen, cocaine antagonist project, cell-based, LLC-PK1 hDAT, [14C]-dopamine uptake, MLSMR. Sodium-dependent dopamine transporter (Homo sapiens), Q01959. LLC-PK1 hDAT cells, [14C]-dopamine uptake with cocaine IC80; actives deviate in either direction. B-score at 10 µM. 110,000 tested, 1.3% active;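 active = Z score or B-score, a plate-position-corrected score, falls beyond the plate's 99.7% confidence bounds, in either direction; inactive = both scores lie inside the 99.7% bounds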;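 also: scored against the spread of the other compound wells on the same plate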
D1 mod confirm = D1 receptor positive allosteric modulators, retest, confirmation, cell-based, HEK293 D1, CRE-luciferase, duplicate. luminescence at 10 µM. dopamine EC30 potentiation; hits give high values. shares compounds with D1 mod. 2,200 tested, 88% active;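 active = luminescence in either of two replicates above the same-plate mean plus 3 SD of the low-dose dopamine control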
D1 no dopamine = D1 receptor agonism without dopamine, confirmation, mechanism study for D1 allosteric modulator project, cell-based, HEK293 D1, CRE-luciferase, secondary assay 1. shares compounds with D1 mod. luminescence, no dopamine; hits give high values. luminescence at 10 µM. 1,900 tested, 0.8% active. AID 646, 2007; in the data active = luminescence above about 3900
Isoprot counter = counter-screen for D1 modulators: isoproterenol response in HEK293 cells; shares compounds with D1 mod; calls only at 10 µM; 2,200 tested, 63% active; HEK293 D1 CRE-luciferase, isoproterenol EC30 counter-screen;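 active = luminescence in either replicate above plate mean of wells with a partly effective reference agonist dose plus 3 SD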;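 also: isoproterenol raises cAMP through native beta-adrenoceptor Gs so signal bypasses D1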
* = called active by the depositor; i = inactive; . = no result given; + = active, no number. Most compounds without a hit are left out; they make up all but 12% or so of the library. Rule as the data show it, unless noted: active = inhibition above about 30%; inactive = the rest.

SMILES	D1 mod	Cav3 T inh	PostGolgi ctrl	PLAP act	PostGolgi yeast	hDAT+cocaine	D1 mod confirm	D1 no dopamine	Isoprot counter
O=C(NCc1ccc2c(c1)OCO2)C1CCC(CNc2c(N3CCCC3)c(=O)c2=O)CC1 (stereo not drawn)	2.3*	.	-6	0.9	11	.	5332	1668	i
COc1ccccc1-c1noc(CCC(=O)Nc2ccccc2Cl)n1	0.003	-0.16	-3	1.2	8	-0.84	.	.	.
CCOC(=O)N1CCN(c2nc3ccccc3nc2C(C#N)C(=O)NCCc2ccccc2)CC1 (stereo not drawn)	-0.035	-1.6	0	1	7	1.7	.	.	.
COc1ccc(/C=C(/C#N)c2cccnc2)cc1OC	34*	0.64	.	.	.	0.38	21544*	1648	+
c1coc(-c2nc3ccccc3nc2-c2ccco2)c1	6.7*	0.81	9	1.1	14	0.36	14092*	.	+
Cc1nc(N2CCOCC2)c2oc3ccccc3c2n1	4.6*	0.5	12	1	3	0.29	13356*	1720	+
CSc1nc2ccccc2n1C(=O)Oc1ccccc1	9.4*	-0.28	24	1.1	-3	-0.11	12420*	1516	+
O=C(c1cnc(N2CCN(c3ncccn3)CC2)c2ccccc12)N1CCN(c2ncccn2)CC1	-0.34	.	8	1.5	19	1.6	.	.	.
O=C(c1nc2nc(-c3ccc(Cl)cc3)cc(C(F)(F)F)n2n1)N1CCOCC1	2.9*	-0.14	6	1.6	-6	0.12	8024*	1772	+
CCOc1ccc(CCNS(=O)(=O)c2cccc3nsnc23)cc1OCC	19*	.	7	1.4	19	0.91	19296*	1552	+
COc1cccc(NC2=NCC(=O)N2Cc2cccs2)c1	4.2*	-0.16	3	1	-3	-0.32	8816*	1624	i
CCn1c(=O)c(C(=O)Nc2cccnc2)c(O)c2ccccc21	0.84	.	.	.	.	.	.	.	.
Nc1nc(CSCc2ccccc2)nc(N2CCOCC2)n1	4.3*	-0.16	7	1.2	15	0.25	12172*	1852	+
Cc1cc(C)n(-c2ccc(-n3ccnc3)nn2)n1	0.34	0.021	0	1.2	1	0.32	.	.	.
CC(NC(=O)Nc1cccnc1)(C(F)(F)F)C(F)(F)F	.	-0.86	11	1	18	-1.1	.	.	.
CCCC(=O)NC(C)c1nc2ccccc2n1C (stereo not drawn)	0.062	0.72	7	1.1	5	1.6	.	.	.
c1coc(CSCc2cn3cccnc3n2)c1	0.33	1	0	0.9	5	-0.3	.	.	.
Cc1cc(NC(=O)CCC(=O)N(CC(=O)NCC2CCCO2)c2ccc3c(c2)OCCO3)no1 (stereo not drawn)	.	-0.052	.	.	.	-0.32	.	.	.
CCOC(=O)CSC1=C(C#N)C(c2ccc(C)o2)CC(=O)N1 (stereo not drawn)	5.4*	1.2	4	.	-2	0.47	9204*	1688	i
O=C(O)c1ccc2noc(-c3ccccc3)c2c1	3*	1.5	8	0.8	2	1.2	6504	1520	i
COc1ccc(Cc2nnc(-c3cccc(C)c3)o2)cc1OC	4.3*	-0.93	7	.	-2	0.32	13948*	1620	+
CCCCc1[nH]nc2c1C1(C(=O)N(CC)c3ccccc31)C(C#N)=C(N)O2 (stereo not drawn)	16*	1.9	15	1.4	6	-0.13	13864*	1676	+
Cc1noc(C)c1CSc1ncnc2ccccc12	3.9*	-0.016	10	1.5	-3	-0.98	7560*	1844	i
COc1ccc2c(c1)CC/C(=C\C=C\c1ccccc1OC)C2=O	.	-0.077	.	.	.	2.4	.	.	.
c1csc(-c2nn3c(C4COc5ccccc5O4)nnc3s2)c1 (stereo not drawn)	8.6*	.	1	1	11	-0.092	18120*	1676	+
SMILES	D1 mod	Cav3 T inh	PostGolgi ctrl	PLAP act	PostGolgi yeast	hDAT+cocaine	D1 mod confirm	D1 no dopamine	Isoprot counter
Cc1cc(N)n(-c2nc(-c3cccnc3)nc3ccccc23)n1	4.3*	.	13	1	-4	-1.3	12176*	1524	i
CCC(CC)C(=O)NCc1ccccc1Cl	1.3	0.7	-6	1.1	3	-1.4	.	.	.
CN(C)c1nc(SCc2ccccc2)nc(N2CCOCC2)n1	.	-1.8	7	1.2	-21	1	.	.	.
Cc1nnc(NC(=O)C2COc3ccccc3O2)s1 (stereo not drawn)	-0.5	-0.43	16	1.2	4	0.18	.	.	.
O=c1c2ccccc2c(-c2ccccc2)nn1Cc1ccc(Cl)cc1	.	0.66	6	0.9	-8	1.4	.	.	.
CCOc1nc(CC)nc(NC(=O)NS(=O)(=O)c2ccccc2Cl)n1	1.1	0.41	7	0.9	-3	-0.76	.	.	.
COc1ccc(/C=N\NC(=O)C2C(=O)NCC2c2ccccc2)cc1O (stereo not drawn)	.	0.99	9	1.3	3	-0.48	.	.	.
CCc1nc(N2CCCCC2C)c2oc3ccccc3c2n1 (stereo not drawn)	1.1	-1.4	24	1.4	18	0.0047	.	.	.
O=C(NCc1ccco1)c1nn(-c2ccccc2)c(=O)c2ccccc12	5.2*	-0.28	-2	1.1	-5	-0.19	15012*	1664	i
O=C(Nc1nccs1)c1nc(-c2ccccc2)n(-c2ccccc2)n1	0.56	0.019	30	0.9	-7	0.03	.	.	.
O=c1c2ccccc2nc(-c2ccco2)n1Cc1ccccc1	7.8*	-0.2	24	1	14	0.076	19492*	1608	+
CCOC(=O)c1cc(C(=O)OCC)cc(-n2c(C)cc(C(=O)CN3CCOCC3)c2C)c1	4.9*	-3.4	-3	1.5	-11	3	7880*	.	i
COC(=O)c1sccc1NC(=O)Cn1nnc(-c2ccc(C)cc2)n1	2.4*	-0.041	-4	1.2	10	-0.67	4304	1332	i
Cc1ccc2c(C)c(C(=O)N(Cc3cccs3)C3CCS(=O)(=O)C3)oc2c1 (stereo not drawn)	.	-1.9	19	1.7	-3	1.3	.	.	.
CCOc1ccccc1C1NC(=O)NC(C)=C1C(=O)OC1CCCCC1 (stereo not drawn)	4.2*	-2.3	28	0.9	15	0.49	5388*	1456	i
COc1ccc(C2c3c(-c4cc(Cl)c(C)cc4O)n[nH]c3C(=O)N2Cc2cccnc2)cc1OC (stereo not drawn)	4.3*	1.2	5	1.2	10	3*	9304*	.	+
COC(=O)[C@H](CCSC)NC(=O)Nc1ccc(OC)cc1OC	.	-0.23	9	0.8	4	0.063	.	.	.
